# Assay results as given in PubChem BioAssay (NCATS).
# Results filed as inconclusive are left out. Unmarked numbers belong to inactive results. Activity calls are given as the source filed them. Calls follow the shape of the dose curve; as a rule, active = well fitted cell-killing curve with a large enough effect; inconclusive = small, poorly fitted or top-dose-only effect, or effect the other way; inactive = no such curve, though single readings can be large or run the other way.
# Assay: Quantitative High-Throughput drug screen in 47 multiple myeloma cell lines against the NCATS MIPE library collection: MOLP8_DSMZ cell viability assay (AID 1918977); also: nearly all actives have a fitted effect of over 45% in size
# Details: MOLP8 myeloma viability, CellTiter-Glo ATP luminescence, 48 h; series mostly up to 45.8 µM; viability (% of control): at the top concentration
# Excerpt: PI: Beverly A. Mock Ph.D.
# Laboratory of Cancer Biology and Genetics,
# Center for Cancer Research, National Cancer Institute,
# National Institute of Health, Bethesda, Maryland
# Drug resistance and disease progression are common in multiple myeloma (MM) patients, underscoring the need for new therapeutic combinations. […] We hypothesized that effective combinations would reduce MYC expression and enhance p16 activity. […] These preclinical data identify potentially useful drug combinations for evaluation in drug-resistant MM and reveal potential mechanisms of combined drug sensitivity.
# Described herein is the primary MIPE qHTS used to cherrypick compounds. Validated compounds were then further tested for potential synergistic activiy.
# [1] Peat TJ, Gaikwad SM, Dubois W, Gyabaah-Kessie N, Zhang S, Gorjifard S, Phyo Z, Andres M, Hughitt VK, Simpson RM, Miller MA, Girvin AT, Taylor A, Williams D, D'Antonio N, Zhang Y, Rajagopalan A, Flietner E, Wilson K, Zhang X, Shinn P, Klumpp-Thomas C, McKnight C, Itkin Z, Chen L, Kazandijian D, Zhang J, Michalowski AM, Simmons JK, Keats J, Thomas CJ, Mock BA. Drug combinations identified by high-throughput screening promote cell cycle transition and upregulate Smad pathways in myeloma. Cancer Lett. 2023 Aug 1;568:216284. doi: 10.1016/j.canlet.2023.216284. Epub 2023 Jun 24. PMID: 37356470; PMCID: PMC10408729.
# SEQUENCE No. (e.g., 1, 2, 3, etc.); […] (e.g., Cells, Incubation, Reagent, etc.); VALUE and DESCRIPTION.
# 1; Cells; 5 uL; white, solid bottom 1536-well Greiner assay plate.
# 2; Compounds; 23 nL; Kalypsis pin tool (Wako USA) equipped with a 1536-well pin head to transfer to the assay plates.
# 3; Incubation; 48 hours; 37C incubation.
# 4; Reagent;5uL; CellTiter Glo (Promega).
# 5; Detector; 425V; Luminescence; Viewlux PerkinElmer.
# NOTES (numbers refer to Sequence numbers above)
# 1. The cell-based screening methods employed in this study were like those previously published. Briefly, the corresponding myeloma cell lines were screened in 1,536-well plates with 500 cells, 5-uL per well for inhibition of cell viability (assessed by measuring ATP levels with CellTiterGlo).
# 2. NCATS MIPE 4.0 library of approved and investigational drugs were added using the Kalypsis pin tool. Wells treated with DMSO only for 100% viability and media only for 0% viability were used as controls.
# 3. The assay plates were covered and incubated for 48 hours in a 37C, 5% CO2 incubator with controlled humidity.
# 4. After 48 hours, CellTilter-GloTM luminescent substrate mix (Promega) reagent was added to the assay plate and plates we incubated for 5 min at room temperature.
# 5. Signal was measured as median relative luminescence units on a ViewLux (PerkinElmer) multiplate reader.
# [1] Heske CM, Davis MI, Baumgart JT, Wilson K, Gormally MV, Chen L, Zhang X, Ceribelli M, Duveau DY, Guha R, Ferrer M, Arnaldez FI, Ji J, Tran HL, Zhang Y, Mendoza A, Helman LJ, Thomas CJ. Matrix Screen Identifies Synergistic Combination of PARP Inhibitors and Nicotinamide Phosphoribosyltransferase (NAMPT) Inhibitors in Ewing Sarcoma. Clin Cancer Res. 2017 Dec 1;23(23):7301-7311. doi: 10.1158/1078-0432.CCR-17-1121. Epub 2017 Sep 12. PMID: 28899971; PMCID: PMC6636827.
# Potency is read from the fitted curve at half-maximal effect.
SMILES,Potency,viability (% of control)
CCC(=O)NC[C@H](Cc1ccc(OCCc2nc(-c3ccccc3)oc2C)cc1)NC(C)=CC(=O)c1ccc(C(F)(F)F)cc1,23.5 µM (active),
CC(=O)N(C)C1(c2ccccc2)CCN(CCC[C@]2(c3ccc(Cl)c(Cl)c3)CCCN(C(=O)c3ccccc3)C2)CC1,23.5 µM (active),
CCc1ccc(OCc2ccccc2C(=O)Nc2ccc3nc(C)cc(N)c3c2)cc1,7.43 µM (active),
COc1ccc(-n2c(C)c([N+](=O)[O-])c3ccc(O)cc32)cc1,,75.9%
COc1ccc2cc(-c3nc(-c4ccc(S(C)=O)cc4)[nH]c3-c3ccncc3)ccc2c1 (stereo not given),,75.4%
Cc1c(O)cccc1C(=O)N[C@@H](CSc1ccccc1)[C@H](O)CN1C[C@H]2CCCC[C@@H]2C[C@@H]1C(=O)NC(C)(C)C,16.6 µM (active),
CC[C@@]1(O)C[C@H](O[C@H]2C[C@H](N(C)C)[C@H](O[C@H]3C[C@H](O)[C@H](O[C@H]4CCC(=O)[C@H](C)O4)[C@H](C)O3)[C@H](C)O2)c2c(cc3c(c2O)C(=O)c2c(O)cccc2C3=O)[C@@H]1C(=O)OC,0.296 µM (active),
NS(=O)(=O)c1cccc2c1C(=O)c1cccc(O)c1C2=O,0.296 µM (active),
CCc1ccc(C=C2SC(=S)NC2=O)cc1,,65.9%
CC1(C)CCC2=C(O1)c1ccccc1C(=O)C2=O,20.9 µM (active),
NC(=O)NN=Cc1ccc([N+](=O)[O-])o1,,91.8%
C[C@H]1[C@H](NC(=O)C(=NOC(C)(C)C(=O)O)c2csc(N)n2)C(=O)N1S(=O)(=O)O,,118%
Cc1ccc([C@@H]2O[C@H](CO)[C@@H](O)[C@H](O)[C@@H]2O)cc1Cc1ccc(-c2ccc(F)cc2)s1,,71.3%
CN1CCN(CCOc2cc(OC3CCOCC3)c3c(Nc4c(Cl)ccc5c4OCO5)ncnc3c2)CC1,16.6 µM (active),
CC(C)(C)Cn1c(N)nc2ccc(-c3[nH]c(C(C)(C)C)nc3-c3ccc(F)cc3)nc21,7.43 µM (active),
O=C(NOCC(O)CO)c1cc(Br)c(F)c(F)c1Nc1ccc(I)cc1F (stereo not given),,58.7%
CCN(CC)CCOc1ccc(C(=C(Cl)c2ccccc2)c2ccccc2)cc1,,127%
O=c1cc(N2CCOCC2)oc2c(-c3cccc4c3sc3ccccc34)cccc12,4.18 µM (active),
CON=C(C(=O)N[C@@H]1C(=O)N2C(C(=O)OCOC(=O)C(C)(C)C)=C(C=Cc3scnc3C)CS[C@H]12)c1csc(N)n1,,115%
O=C1c2ccccc2-[n+]2ccc3c([nH]c4ccccc43)c21,1.48 µM (active),

SMILES,Potency,viability (% of control)
NC1CCC(Nc2nc(Nc3ccc(C(=O)N4CCCCC4)cc3)c3ncn(-c4cccc(F)c4)c3n2)CC1 (stereo not given),,104%
O=C1NC(=O)C(=Cc2cccc(C(F)(F)F)c2)S1,,103%
Nc1ncnc2c1ncn2[C@@H]1O[C@@H](CO)[C@H](O)[C@H]1O,,106%
C=C1C(=O)[C@@]23C(CC[C@@H]1[C@H]2O)[C@@]12CO[C@]3(O)[C@@H](O)[C@@H]1C(C)(C)CC[C@@H]2O (stereo not given in full),2.35 µM (active),
Clc1ccc(C(c2ccc(Cl)cc2)n2cc[n+](CC(OCc3ccc(Cl)cc3Cl)c3ccc(Cl)cc3Cl)c2)cc1 (stereo not given),18.7 µM (active),
Cn1cc(C=C2C(=O)Nc3cccnc32)c2ccccc21,,85.3%
OC[C@H]1O[C@@H](n2cnc3c2NC=NC[C@@H]3O)C[C@H]1O,,85.1%
CC=CC(=O)N(CC)c1ccccc1C,0.0418 µM (active),
c1ccc2c(Cc3c[nH]c4ccccc34)c[nH]c2c1,18.7 µM (active),
O=C(O)c1ccccc1C(=O)Nc1ccc(-c2ccccc2)cc1,,84.4%
O=C1C[C@@H](c2ccc(O)cc2)Oc2cc(O)cc(O)c21,,72.6%
CCCCCNC(=O)N1CCC(CN(Cc2ccc(Cl)cc2)Cc2ccc([N+](=O)[O-])s2)C1 (stereo not given),18.7 µM (active),
O=C(O)c1cc(O)c2c(c1)C(=O)c1cccc(O)c1C2=O,38.2 µM (active),
Clc1ccc(COC(Cn2ccnc2)c2ccc(Cl)cc2Cl)cc1 (stereo not given),,69.6%
Cc1nc(N)sc1-c1ccnc(Nc2ccc(N3CCOCC3)cc2)n1,7.43 µM (active),
CC(=O)Nc1ccc([C@H](C)C(=O)Nc2ncc(C(C)C)s2)cc1,3.32 µM (active),
CC(C)=CC[C@@H](O)C1=CC(=O)c2c(O)ccc(O)c2C1=O,0.418 µM (active),
O=C(NCc1ccccc1)c1csc(Nc2ccncn2)n1,18.7 µM (active),
Cc1ccc(Nc2cc(-c3cccc(N4C(=O)c5ccccc5C4=O)c3)ncn2)cc1NS(C)(=O)=O,20.9 µM (active),
O=C(O)c1ccc(-c2c[nH]c3ncc(-c4ccccc4)cc23)cc1C1CCCC1,,120%
